ELG1 DNA repair: ELG1-dependent DNA repair inhibition; HEK293T ELG1-luciferase reporter, luminescence, 16 h; DNA damage induced by 5-fluorouridine; Potency, µM (top dose mostly 46.1 µM), inactives show at the highest dose activity change, negative = inhibition, usual class: inhibitors; actives 2.3% (n = 330,000); note: % is set by controls: 0 for no effect and ±100 for the full control effect; nearly all actives have a fitted effect of over 55% in size
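5-Fluorouridine DNA damage + compound/DMSO, 2,000 cells/well, 16 h, 37 °C/5% CO2. ONE-Glo, 30 min RT, luminescence. Readout = decrease in reporter signal.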
SMN2 splice up: enhancers of SMN2 splice variant expression | AID 1458 | actives 2.8% (n = 210,000) | HEK293 SMN2-luciferase splicing reporter, luminescence, 30-36 h | Potency, µM (doses to about 46.1 µM), for the others: at the highest dose activity change, positive = activation, actives largely listed as activators; note: % of control where 0% means no effect; nearly all actives have a fitted effect of over 55% in size
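qHTS luciferase splicing reporter: luminescence rises when SMN2 exon 7 is included in transfected HEK293 cells. Compound exposure lasted 30-36 h at 37C, with 4.5 mM final sodium butyrate as control, followed by a ONE-Glo read.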
FLuc counter: firefly luciferase modulation, counter-screen for miR-21 project; P08659; Potency, µM (highest dose often 57.5 µM), without a hit: top-dose activity change, negative = inhibition, usual class: inhibitors; actives 6.9% (n = 360,000); purified FLuc, Km substrates, luminescence inhibition; AID 588342;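 note: plate controls were vehicle for no effect and reference inhibitor for full effect; nearly all actives have a fitted effect of over 55% in size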
Target sequence (P08659 whole entry, looked up): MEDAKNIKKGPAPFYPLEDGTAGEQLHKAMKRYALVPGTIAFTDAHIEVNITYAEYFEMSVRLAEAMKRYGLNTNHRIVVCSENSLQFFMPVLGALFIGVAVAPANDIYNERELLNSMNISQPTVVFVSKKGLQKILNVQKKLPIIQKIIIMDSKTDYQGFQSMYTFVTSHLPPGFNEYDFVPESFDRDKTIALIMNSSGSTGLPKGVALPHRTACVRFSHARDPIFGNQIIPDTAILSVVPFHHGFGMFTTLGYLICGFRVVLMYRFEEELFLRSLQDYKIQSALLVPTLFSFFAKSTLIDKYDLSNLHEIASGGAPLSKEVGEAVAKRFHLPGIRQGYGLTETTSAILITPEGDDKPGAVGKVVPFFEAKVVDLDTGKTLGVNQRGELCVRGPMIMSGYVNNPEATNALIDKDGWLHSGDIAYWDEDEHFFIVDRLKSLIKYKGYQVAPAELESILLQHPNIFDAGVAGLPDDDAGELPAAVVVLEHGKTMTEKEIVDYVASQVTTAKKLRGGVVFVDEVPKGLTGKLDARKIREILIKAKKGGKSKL
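Purified P. pyralis luciferase (10nM final) with 10uM D-luciferin and 10uM ATP (Km levels) in 50mM Tris acetate pH 7.5, 10mM Mg acetate, 0.01% Tween-20, 0.05% BSA; qHTS 6-point titration, ~60 µM downward; luminescence read.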
NPC1 promoter act: activators of NPC1 promoter | Huh7 NPC1 promoter luciferase reporter, 24 h | Potency, µM (doses to about 9.22 µM), for inactives: at the top dose activation, hits mostly activators | actives 2.4% (n = 320,000) | AID 485313; note: % of control where 0% means no effect; nearly all actives have a fitted effect of over 60% in size
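Stably transfected Huh7 (NPC1 promoter→luciferase), 1500 cells/well in Opti-MEM + 10% FBS, 2 h settle, then compound 24 h at 37 °C. Luminescence after 10 min with Amplite reagent.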
ELG1 genotoxic: induces genotoxicity in HEK293T cells with luciferase-tagged ELG1 | actives 1.3% (n = 330,000) | HEK293T ELG1-luciferase reporter, luminescence, 16 h | Potency, µM (series often up to 46 µM), for the others: at the highest dose activity change, positive = activation, usual class: activators; note: % of control where 0% means no effect; nearly all actives have a fitted effect of over 60% in size
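Luminescence read-out: rising ELG1-luciferase signal, reflecting elevated ELG1 protein under genetic stress, flags genotoxic compounds. Cells were treated for 16 hr at 37 °C before ONE-Glo detection.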
Rab9 prom act: activators of Rab9 promoter | Huh7 Rab9 promoter-luciferase reporter, luminescence, 24 h | Potency, µM (doses to about 9.22 µM), inactives show at the top dose activation, negative = inhibition, most hits filed as activators | actives 2.8% (n = 320,000); note: % of control where 0% means no effect; nearly all actives have a fitted effect of over 60% in size
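Measured in stably transfected Huh7 cells bearing a Rab9 promoter–luciferase construct: 24 h compound treatment at 37 °C, followed by luminescence detection.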
Numbers without * were called inactive; ? = inconclusive; / = no result shown. A selection: hits, their analogues and other compounds. The true share with any hit is near 9.4%. Calls come from the whole dose curve; as a rule, active = well fitted curve in the direction sought with a large enough effect; inconclusive = small, poorly fitted or top-dose-only effect, or another doubt; inactive = no such curve, though single readings can be large; an effect the other way counts as inactive or inconclusive. Potency is the fitted concentration of half-maximal effect.

SMILES	ELG1 DNA repair	SMN2 splice up	FLuc counter	NPC1 promoter act	ELG1 genotoxic	Rab9 prom act
CC(OC(=O)/C=C/c1ccc2ccccc2n1)C(=O)NCc1ccccc1 (configuration not stated)	-2.5%	/	9.53µM*	-6.4%	-2.8%	-2.9%
CCc1ccc2occ(CC(=O)Nc3nnc(C)s3)c2c1	/	-1.8%	-0.3%	/	/	/
O=C(Cc1ccccn1)c1ccc(Cl)cc1	?	/	12µM*	?	?	2.82µM*
O=C1/C(=C/c2ccc([N+](=O)[O-])cc2)CCc2ccccc21	?	/	0.151µM*	27.7%	7.3µM*	?
N/C(=N\OC(=O)CCc1ccccc1)c1ccccc1Cl	?	9.0%	23.9µM*	6.7%	?	27.8%
COc1cc(Cl)c(C)cc1NC(=O)c1cc2c(Cl)nc3ccc(C)cc3c2s1	/	-15.4%	-2.5%	/	/	/
O[C@@H]([C@H](O)[C@@H](O)CBr)[C@@H](O)CBr	/	-0.2%	/	/	/	/
O=C(Nc1ccc(N2CCN(C(=O)c3ccco3)CC2)cc1)c1ccc(F)cc1	20.6µM*	-28.9%	-11.5%	1.6%	-7.7%	-3.8%
CCCSc1ncc(Cl)c(C(=O)Nc2ccc(S(=O)(=O)N3CCCCC3C)cc2)n1 (configuration not stated)	/	-29.6%	-0.6%	/	/	/
CCCC(=O)OCc1cnc(C)c2oc(=O)c(C(=O)Nc3cccc(C(F)(F)F)c3)cc12	/	/	-5.8%	/	/	/
COc1cccc(/C=N/NC(=O)c2ccoc2C)c1	?	/	10.7µM*	2.51µM*	?	1.58µM*
CCC(=O)Nc1nc2ccc3nc(C)sc3c2s1	?	11.2µM*	?	?	8.2µM*	3.98µM*
CN(C)S(=O)(=O)c1cccc(NC(=O)/C=C/c2ccc(S(=O)(=O)N3CCOCC3)cc2)c1	23.1µM*	/	-5.9%	1.5%	-7.8%	-9.5%
CCOC(=O)CSc1nc(-c2ccccc2)ns1	?	8.7%	15.1µM*	-2.6%	1.2%	2.1%
CCOC(=O)c1oc2ccc(CNC3CCCCC3)c(Cl)c2c1C	-9.7%	-16.8%	2.3%	-0.4%	-1.8%	-3.4%
CN(C)c1ccc(CN(Cc2ccco2)C(=O)COc2ccc(F)cc2)cc1	/	0.0%	-13.6%	/	/	/
O=C(OCC1COc2ccccc2O1)c1ccccc1F (configuration not stated)	?	-0.8%	6.01µM*	1.4%	10.6%	2.1%
Cc1cc(NC(=O)c2cc(-c3ccccn3)nc3ccccc23)no1	?	-2.2%	-0.6%	-2.9%	-8.0%	-13.0%
Cn1cccc1/C=N/NC(=O)c1cccnc1	11.0%	2.9%	?	-1.7%	-0.2%	8.3%
O=C(Nc1ccc(F)cc1)C1CCN(c2ncnc3c2nc2n3CCCCC2)CC1	?	/	2.7%	-15.6%	-5.8%	0.6%
Cn1ccsc1=NC(=O)c1ccc(S(C)(=O)=O)c([N+](=O)[O-])c1	?	/	4.78µM*	?	11.6%	30.0%
O=C(O)CCC(=O)c1cccc2ccccc12	-3.9%	7.3%	-20.7%	0.0%	-1.1%	8.8%
COc1cc(Cl)c(C)cc1NC(=O)CSc1cc(=O)n(C)c2cc(Cl)ccc12	/	12.5%	-3.7%	/	/	/
Cc1ccc(NC(=O)c2ccc3c(c2)OCCO3)cc1	?	0.708µM*	0.536µM*	0.316µM*	?	0.1µM*
COC(=O)CNc1c(-c2ccccc2)nc2ccc(Br)cn12	?	29.1%	7.57µM*	?	?	?
SMILES	ELG1 DNA repair	SMN2 splice up	FLuc counter	NPC1 promoter act	ELG1 genotoxic	Rab9 prom act
COc1cc(/C=N/NC(=O)CCn2nnc3ccccc32)ccc1O	20.7%	9.3%	15.1µM*	1.2%	3.7%	2.4%
COc1ccccc1NC(=O)CSc1nnc(-c2ccccc2C)o1	/	/	-16.4%	/	/	/
COc1ccc(CCC(=O)OCC(=O)NCc2ccc3c(c2)OCO3)cc1	15.4%	/	0.0%	-2.0%	0.8%	-1.1%
CC(=O)c1ccc(N2CCN(C(=S)Nc3ccc(Oc4ccccc4)cc3)CC2)cc1	5.8µM*	-56.3%	-4.0%	-30.5%	-8.1%	-22.8%
C=C1C2CC[C@@]3(C)C(c4ccoc4)OC(=O)C[C@@]13OC1CC(OC(C)=O)C(C)(C)C(CC(=O)OC)[C@@]12C (some centres not stated)	/	-66.3%	/	/	/	/
O=C(CNC(=S)NC(=O)c1ccco1)c1ccccc1	?	1.7%	12µM*	?	16.3%	23.0%
Nc1nc(N)nc(-c2cc(O)ccc2O)n1	1.16µM*	/	-18.8%	?	-2.6%	9.5%
CCn1cc2nc(SCc3cccc(C(F)(F)F)c3)n(Cc3ccc(OC)cc3)c(=O)c2n1	/	/	-13.5%	/	/	/
O=C(O)c1cc(-c2ccc3ccccc3n2)nc2ccccc12	?	/	0.601µM*	?	?	2.82µM*
O=C(O)c1ccc(-n2c(/C=C/c3cccc([N+](=O)[O-])c3)nc3ccccc3c2=O)cc1	?	/	-6.5%	-2.1%	-3.6%	-4.9%
O=C(CSc1nnc(-c2ccccn2)o1)Nc1ccccc1	?	11.2µM*	-16.0%	2.51µM*	?	2.51µM*
O=C(Nc1ccc(Cl)cc1)N1CC=CCC1	?	-10.2%	16.9µM*	?	21.9%	?
CCCCC/C=C\C\C=C/C=C/C=C/[C@@H](SCC(N)C(=O)O)[C@@H](O)CCCC(=O)O (some centres not stated)	/	11.0%	/	/	/	/
COc1ccc(OC)c(/C=C2\SC(=S)N(N3CCOCC3)C2=O)c1	0.0%	/	-18.1%	-1.4%	-0.8%	15.8%
Cc1ccc(OCCSc2nc3ccc(NC(=O)c4ccc5c(c4)OCO5)cc3s2)cc1	/	/	-0.6%	/	/	/
O=C(N/N=C/c1sc(N2CCCCC2)nc1-c1cccs1)C1CC1	?	18.0%	?	5.1%	0.1%	13.0%
Cc1ccc(C(=O)Nc2cccc(C(=O)N3CCN(C)CC3)c2)cc1	?	11.2µM*	9.53µM*	3.16µM*	?	4.47µM*
Cc1cccc(N/N=C/c2ccncc2)c1	?	/	15.1µM*	?	?	?
CCCNc1ccc(C(=O)OCC)cc1[N+](=O)[O-]	?	-10.6%	26.9µM*	?	?	?
COC(=O)c1ccc(OCC(=O)c2cccc(OC)c2)cc1	?	5.62µM*	23.9µM*	?	?	?
CCCCOc1ccc2c(c1)C(=O)c1cc(O)ccc1-2	?	/	26.9µM*	?	?	3.16µM*
CCC(=O)N1CCCc2cc(S(=O)(=O)N3CCC(C(=O)NC4CCC(C)CC4)CC3)ccc21 (configuration not stated)	/	/	-3.5%	/	/	/
Fc1ccc(C2=Nn3c(nnc3-c3n[nH]c4c3CCC4)SC2)cc1	?	20µM*	1.1%	-1.5%	18.4µM*	-3.8%

Source: PubChem (National Center for Advancing Translational Sciences (NCATS))
